From PubChem BioAssay
Wnt bcat act – activators of Wnt/beta-catenin signaling; activation, % at 9.35 µM; Wnt/beta-catenin reporter cell assay, activator, plate reader; AID 743398; 300,000 compounds, 1.2% hits; in the data active = activation above about 30%, passing the limit was not always enough; inconclusive = no clear call, values can overlap the other calls
PfHsp90 yeast 2 – reduces growth (ATP signal) of yeast expressing P. falciparum Hsp90 | S. cerevisiae expressing PfHsp90, BacTiter-Glo ATP, 48 h; yeast lacking PDR1 and PDR3 efflux regulators | inhibition, % at 9.4 µM | 310,000 compounds, 0.32% hits | AID 504621;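 active = every replicate shows inhibition above about 80%, whatever the replicate mean, limit read from the data; inconclusive = mean inhibition reaches the set limit but some replicate falls short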
MITF TRPM1 HTS – activators of MITF-driven TRPM1 promoter activity in SK-MEL-5 cells; SK-MEL-5 TRPM1-promoter luciferase, 24 h; % of positive control, neutral wells = 0; activation, % at 12.5 µM; 300,000 compounds, 0.75% hits; AID 588334;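 active = mean activation of at least 80% with every replicate also reaching 80%; inconclusive = mean reaches 80% but some replicate falls short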
Vif imaging – HIV Vif inhibition | AID 602346 | inhibition, % at 7.49 µM | 340,000 compounds, 0.35% hits | HEK293T cells, Vif self-association by quenched fluorescence, imaging, 24 h; in the data active = inhibition above about 50%, passing the limit was not always enough; inconclusive = no clear call, values can overlap the other calls; inactive = below about 31%
esBAF inh – SWI/SNF esBAF complex inhibition. mouse ES cells, Bmi1-luciferase knock-in reporter, 24 h; 100% = twice the neutral-well signal. reporter increase, % at 12.5 µM. 350,000 compounds, 2% hits. AID 602393; in the data active = activation above about 40%; inconclusive = no clear call, values can overlap the other calls;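 also: a rise in the Bmi1 reporter signal indicates esBAF inhibition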
N-glyco inh – N-linked glycosylation inhibition; D54 ERlucT glycosylation luciferase reporter, 24 h; percent of 100 nM tunicamycin response; reporter increase, % at 12.5 µM; 360,000 compounds, 0.23% hits;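 active = mean luciferase reporter signal, scaled so untreated is 0 and the glycosylation-blocking control 100, at or above a set limit in every replicate; inconclusive = mean reaches the limit but not every replicate does; inactive = mean below the limit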;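 also: luciferase carries N-glycosylation sites so blocking glycosylation raises the light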
Hits are given with their value. Compounds with a hit are over-represented: about 3% of the library has one in this group of screens.

Screening CN(C(=O)/C=C/c1ccccc1)C1CCCCC1 returned Wnt bcat act 48, Vif imaging inactive and N-glyco inh inactive.
`COc1ccccc1-c1nc(-c2ccc(Br)cc2)no1` gave PfHsp90 yeast 2 inactive, MITF TRPM1 HTS inactive, Vif imaging inactive, esBAF inh 54 and N-glyco inh inactive.
CCN(CC(=O)Nc1ccc2c(c1)OCCO2)C(=O)c1cc(Cl)nc2ccccc12 was read as Wnt bcat act inactive, PfHsp90 yeast 2 inactive, MITF TRPM1 HTS inactive, Vif imaging inactive, esBAF inh inactive and N-glyco inh inactive.
Screening Cc1nc(-c2cccc(NS(=O)(=O)c3ccccc3)c2)cs1 returned PfHsp90 yeast 2 inactive, MITF TRPM1 HTS inactive, Vif imaging inactive, esBAF inh inactive and N-glyco inh inactive.
C[C@H](CO)N1C[C@H](C)[C@@H](CN(C)C(=O)c2ccncc2)Oc2cc(C3=CCCC3)ccc2S1(=O)=O was read as esBAF inh inactive.
Screening Cc1occc1C(=O)N/N=C/c1cccc2ccccc12 returned Wnt bcat act inactive, PfHsp90 yeast 2 inactive, MITF TRPM1 HTS 97, Vif imaging inactive, esBAF inh 69 and N-glyco inh inactive.
Cn1nnc2cc(C(=O)NC3CCCCC3)ccc21 was read as PfHsp90 yeast 2 inactive, MITF TRPM1 HTS inactive, Vif imaging inactive and N-glyco inh inactive.
Screening CN1C(=O)c2cccc3c(S(N)(=O)=O)ccc1c23 returned Wnt bcat act inactive, PfHsp90 yeast 2 inactive, Vif imaging inactive, esBAF inh inactive and N-glyco inh inactive.
`Cc1ccc(S(=O)(=O)Nc2ccc3c(c2)C(=O)N([C@H](C)CO)C[C@H](C)[C@H](CN(C)S(=O)(=O)c2ccccc2)O3)cc1` gave esBAF inh inactive.
COc1cccc(NC(=O)C(=O)NCC2CCCN2S(=O)(=O)c2ccccc2)c1 (stereo not given) was read as Wnt bcat act 43, MITF TRPM1 HTS 158, Vif imaging inactive, esBAF inh 79 and N-glyco inh inactive.
Screening COc1ccc(-c2cc(C(=O)N3CCCC3)no2)cc1OC returned Wnt bcat act inactive, PfHsp90 yeast 2 inactive, MITF TRPM1 HTS inactive, Vif imaging inactive, esBAF inh 66.9 and N-glyco inh inactive.
For Cc1c(C(=O)Nc2ccc3c(c2)OCCO3)cnn1C the results were Wnt bcat act inactive, PfHsp90 yeast 2 inactive, MITF TRPM1 HTS inactive, Vif imaging inactive, esBAF inh inactive and N-glyco inh inactive.
`O=C(c1cccs1)N1CCN=C1SCc1ccccc1` gave Wnt bcat act inactive, PfHsp90 yeast 2 inactive, MITF TRPM1 HTS inactive, Vif imaging inactive and N-glyco inh inactive.
CN(C)C(CNC(=O)c1cccc(OC(F)F)c1)c1ccco1 (stereo not given) was read as Wnt bcat act inactive, PfHsp90 yeast 2 inactive, MITF TRPM1 HTS inactive, Vif imaging inactive, esBAF inh 45 and N-glyco inh inactive.
Screening Cc1ccnc(Nc2nc(-c3ccc(O)cc3O)cs2)c1 returned Wnt bcat act inactive, PfHsp90 yeast 2 inactive, Vif imaging inactive, esBAF inh 78.5 and N-glyco inh inactive.
CCOC(=O)c1cccc(NC(=O)/C=C/c2cccc([N+](=O)[O-])c2)c1 was read as PfHsp90 yeast 2 inactive, MITF TRPM1 HTS inactive, Vif imaging inactive, esBAF inh inactive and N-glyco inh inactive.
Screening Cc1ccccc1C(C(=O)NCc1ccco1)N(CC1CCCO1)C(=O)Cn1nnc2ccccc21 (stereo not given) returned Wnt bcat act inactive, PfHsp90 yeast 2 inactive, Vif imaging inactive, esBAF inh inactive and N-glyco inh inactive.
Screening NC(=O)c1sc2nc3c(cc2c1N)CCC3 returned Wnt bcat act inactive, PfHsp90 yeast 2 inactive, MITF TRPM1 HTS inactive, Vif imaging inactive, esBAF inh inactive and N-glyco inh inactive.
For CCCc1nc2oc3c(NCC(C)O)ncnc3c2c2c1CCCC2 (stereo not given) the results were Wnt bcat act 38, Vif imaging inactive and N-glyco inh inactive.
`Cc1[nH]c2ccc(C(=O)N3CCN(c4cccc(Cl)c4)CC3)cc2c1C` gave Wnt bcat act inactive, PfHsp90 yeast 2 93.0, MITF TRPM1 HTS inactive, Vif imaging inactive, esBAF inh inactive and N-glyco inh inactive.
CCC(=O)N[C@@H]1CC[C@@H](CCNC(=O)Nc2ccc(C(F)(F)F)cc2)O[C@H]1CO was read as esBAF inh inactive.
O=C(CN(C(=O)c1cc2c(s1)CCC2)C1CCCC1)NCc1cccs1 was read as Wnt bcat act 50.2, PfHsp90 yeast 2 inactive, MITF TRPM1 HTS inactive, Vif imaging inactive, esBAF inh inactive and N-glyco inh inactive.
For C[C@@H]1CN([C@@H](C)CO)S(=O)(=O)c2ccc(C#CC3CC3)cc2O[C@H]1CN(C)C(=O)CN(C)C the results were esBAF inh inactive.
Screening CCCCCn1nc(C)c(/C=N/NC(=O)c2ccoc2C)c1C returned PfHsp90 yeast 2 inactive, MITF TRPM1 HTS inactive, Vif imaging inactive, esBAF inh 62 and N-glyco inh inactive.
For COc1ccc(NC(=O)CSc2nc(C3CC3)nc3ccccc23)cc1 the results were Wnt bcat act inactive, PfHsp90 yeast 2 inactive, MITF TRPM1 HTS inactive, Vif imaging inactive, esBAF inh inactive and N-glyco inh inactive.
`C[C@@H]1CCCCO[C@H](CN(C)C)[C@@H](C)CN([C@@H](C)CO)C(=O)c2cc(NC(=O)C3CCCCC3)ccc2O1` gave esBAF inh inactive.
Cc1cccc2cc(CN(Cc3ccco3)C(=O)c3ccncc3)c(=O)[nH]c12 was read as PfHsp90 yeast 2 inactive, MITF TRPM1 HTS inactive, Vif imaging inactive, esBAF inh inactive and N-glyco inh inactive.
Screening CCn1c2ccccc2c2nc3ccccc3nc21 returned PfHsp90 yeast 2 inactive, Vif imaging inactive, esBAF inh inactive and N-glyco inh inactive.
`CCOc1ccc(NC(=O)c2nsc(Cl)c2Cl)cc1` gave Wnt bcat act 53.7, PfHsp90 yeast 2 inactive, MITF TRPM1 HTS inactive, Vif imaging inactive, esBAF inh inactive and N-glyco inh inactive.
For Cc1cccc(NC(=S)N/C(=N/S(=O)(=O)c2ccccc2)c2ccccc2)c1 the results were Wnt bcat act inactive, PfHsp90 yeast 2 inactive, MITF TRPM1 HTS inactive, Vif imaging inactive, esBAF inh 77.5 and N-glyco inh inactive.
`COc1cc2nc(CC(C)C)n(NC(=O)c3ccccc3)c(=O)c2cc1OC` gave Wnt bcat act inactive, PfHsp90 yeast 2 inactive, MITF TRPM1 HTS inactive, Vif imaging inactive, esBAF inh inactive and N-glyco inh inactive.
`Cc1ccc(N2C(=O)SC(N(CC(=O)O)c3cccc(C)c3)C2=O)cc1` (stereo not given) gave Wnt bcat act 41.2, PfHsp90 yeast 2 inactive, MITF TRPM1 HTS inactive, Vif imaging inactive, esBAF inh inactive and N-glyco inh inactive.
`Cc1cccc(-c2nc(CC(=O)Nc3cccc(S(=O)(=O)NC4=NCCC4)c3)cs2)c1` gave Wnt bcat act inactive, PfHsp90 yeast 2 inactive, MITF TRPM1 HTS inactive, Vif imaging inactive, esBAF inh inactive and N-glyco inh inactive.
